Test [1] can be described thus: Cell Viability - Mesenchymal (AID 546).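 Further: cells exposed to compound for 40 hours before reading; 0% = DMSO only and -100% = 100 µM tamoxifen.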 As to conditions: mesenchymal cells viability, qHTS; activity change, negative = cytotoxicity: at 91.7 µM (top of the series). The essentials:
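In this qHTS cytotoxicity format, glomerulus-derived human mesenchymal kidney cells received compound for 40 hr, then luciferase-based ATP quantitation. Concentration-response data were fitted with the Hill equation.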
(In qHTS, concentration-response curves come from the screen itself.)

Test [2] concerns the target 3',5'-cyclic-AMP phosphodiesterase 4B (Homo sapiens) (UniProt Q07343). Put plainly: qHTS Assay for Inhibitors of PDE-IV (AID 607; active means well fitted activation curve with a large enough effect in the main read-out, with a control signal flat, not every such curve was filed as active; further: % of control where 0% means no effect). The method in brief: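 ACTOne HEK293 cells carry a modified cAMP-gated CNG channel and express endogenous PDE4; plated 1000 cells/well, compounds up to 22.9 uM final. Membrane-potential dye fluorescence (ex 535/em 590) was read; parental cells received 10 uM forskolin + 100 uM RO 20-1724.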

The nature of test [3]: Cellular Toxicity (caspase-3) HepG2 (AID 654).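 Further: cells exposed to compound for 16 hours before reading; 0% = DMSO alone and 100% = caspase signal from 100 µM tamoxifen.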 The method in brief:
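Concentration-response AC50 values reflect caspase-3/7 induction in HepG2 cells after 16 hours of compound exposure, quantified by luminescence from liberated aminoluciferin and referenced to 100 uM tamoxifen as full stimulation.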

The nature of test [4]: Cellular Toxicity (caspase-3) Jurkat (AID 655).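 Further: cells exposed to compound for 16 h at 37 °C before reading.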 The method in brief: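 Luminescent caspase-3/7 readout (aminoluciferin substrate cleavage) in human T-cell leukemia Jurkat cells after 16 hr compound exposure. Concentration-response normalized to DMSO and 100 uM tamoxifen; AC50 by standard Hill equation.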
The nature of test [5]: Cellular Toxicity (caspase-3) HUV-EC-C (AID 656).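 Further: 0% = DMSO basal and 100% = 100 µM tamoxifen.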 The method in brief:
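Luminescent caspase-3/7 activation (aminoluciferin substrate cleavage) in HUV-EC-C cells after 16 hr compound exposure, 37°C. Signal normalized to DMSO basal and 100 uM tamoxifen as 100%; AC50 from concentration-response fitted with the Hill equation.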

The nature of test [6]: Cellular Toxicity (caspase-3) SHSY5Y (AID 657). The method in brief: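 Luminescent caspase-3/7 readout (aminoluciferin release) in SH-SY5Y cells after 16 h compound exposure in complete medium. Activity scaled between DMSO basal and 10 uM staurosporine as 100%; concentration-response fitted to Hill equation for AC50.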
Test [7] in a line: Cellular Toxicity (caspase-3) BJ (AID 658).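 Further: 0% = DMSO basal and 100% = 10 µM staurosporine.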 The method in brief: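 Plated BJ cells (1000/well) rested 5 hr, received compound for 16 hr at 37 °C, then Caspase-Glo 3/7 reagent for 1 hr at room temperature before luminescence reading.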
The nature of test [8]: Cellular Toxicity (caspase-3) MRC-5 (AID 659).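 Further: 0% = DMSO basal and 100% = 10 µM staurosporine.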 Particulars: Potency: caspase-3 activation. The method in brief: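 Apoptosis readout in MRC-5 cells: luciferase light generated after caspase 3/7 cleaves a peptide-aminoluciferin substrate, measured post 16 hr compound incubation at 37 °C.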
A short description of test [9]: Cellular Toxicity (caspase-3) Mesangial (AID 660).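 Further: combined caspase 3 and 7 activity read by Caspase-Glo luminescence; cells exposed to compound for 16 h before the caspase read.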 The essentials:
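AC50 values come from Hill-equation fits of caspase 3/7 activation, measured as Caspase-Glo luminescence in human glomerular mesangial cells exposed to compound for 16 h at 37 °C; 100% set by 100 uM tamoxifen.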

Test [10] is described as follows: Cellular Toxicity (caspase-3) SK-N-SH (AID 661).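 Further: 0% = DMSO basal and 100% = 10 µM staurosporine.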 The essentials:
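Apoptosis readout in SK-N-SH neuroblastoma: Caspase-Glo 3/7 luminescence following 16 hr treatment in complete culture medium. Normalization used DMSO and 10 uM staurosporine controls.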

Test [11] in a line: Cellular Toxicity (caspase-3) N2a (AID 665).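 Further: compound exposure lasted 16 h at 37 °C before readout.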 As to conditions: Potency: caspase-3 activation. The essentials:
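Concentration-response qHTS: compound-induced caspase-3/7 luminescence in N2a cells (16 h, 37 °C), relative to DMSO and 10 uM staurosporine controls; AC50 obtained using the standard Hill equation.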

Test [12] in a line: Cellular Toxicity (caspase-3) Renal Proximal Tubule (AID 667).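 Further: cells exposed to compound for 16 hours at 37 °C before detection; 0% = DMSO basal and 100% = 10 µM staurosporine.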 The method in brief:
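Luminescent caspase 3/7 signal from peptide-aminoluciferin cleavage measures apoptosis in freshly isolated rat kidney proximal tubule cells after 16 h compound exposure. Concentration-response data are normalized to DMSO and 10 uM staurosporine, and AC50 values come from Hill equation fits.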

Test [13] has as its target Guanine nucleotide-binding protein G(i) subunit alpha-1 (Homo sapiens) (UniProt P63096). Description: qHTS Assay for Inhibitors of RGS12 GoLoco Motif Activity (Green Fluorophore) (AID 879).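 Further: 0% = labeled peptide with Gαi1 and full inhibition = labeled peptide alone without protein; negative values mean loss of peptide binding seen as reduced polarization.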 The method in brief:
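A drop in FITC polarization marked displacement of the FITC-tagged RGS12 GoLoco peptide (10 nM) from Gαi1 (50 nM). Compounds were incubated 10 min at room temperature in Tris pH 7.5 buffer containing 150 mM NaCl, 0.1 mM GDP and 0.05% NP40; unlabeled peptide titration served as control.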

The target in test [14] is Cytochrome P450 2C9 (Homo sapiens) (UniProt P11712). Description: qHTS Assay for Inhibitors and Substrates of Cytochrome P450 2C9 (AID 883). Further: on the % scale 0 is the no-effect control and ±100 the full control effect; nearly all actives have a fitted effect of over 60% in size. The method in brief: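 CYP2C9 deoxyluciferin hydroxylation, 37C, 60 min with NADPH regeneration; 10nM enzyme, 100uM Luciferin-H (KM). Glo detection reagent stopped reaction; luminescence normalized to sulphaphenazole (57uM) full inhibition.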
Chain of Cytochrome P450 2C9 (Homo sapiens) (P11712 whole entry, looked up): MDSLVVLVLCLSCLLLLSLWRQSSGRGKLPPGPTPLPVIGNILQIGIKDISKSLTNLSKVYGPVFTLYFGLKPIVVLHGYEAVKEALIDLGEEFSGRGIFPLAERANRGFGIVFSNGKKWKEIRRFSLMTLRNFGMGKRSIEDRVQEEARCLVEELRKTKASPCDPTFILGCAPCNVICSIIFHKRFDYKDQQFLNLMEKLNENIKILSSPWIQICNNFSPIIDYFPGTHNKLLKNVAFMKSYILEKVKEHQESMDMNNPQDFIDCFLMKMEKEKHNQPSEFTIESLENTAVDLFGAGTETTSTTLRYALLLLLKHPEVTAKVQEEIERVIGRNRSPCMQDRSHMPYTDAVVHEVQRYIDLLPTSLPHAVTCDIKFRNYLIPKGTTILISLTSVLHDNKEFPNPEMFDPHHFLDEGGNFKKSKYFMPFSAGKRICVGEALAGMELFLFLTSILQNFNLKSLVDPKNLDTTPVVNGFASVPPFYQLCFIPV

The target in test [15] is Cytochrome P450 3A4 (Homo sapiens) (UniProt P08684). Description: qHTS Assay for Activators of Cytochrome P450 3A4 (AID 885). Further: nearly all actives have a fitted effect of over 65% in size. The essentials:
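CYP3A4 activity: Luciferin-PPXE O-dealkylation, 25uM substrate, 200mM KPO4, RT throughout. Read-out is luciferase luminescence; higher values reflect activation.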

For test [16], the target named is Cytochrome P450 2D6 (Homo sapiens) (UniProt P10635). Description: qHTS Assay for Inhibitors and Substrates of Cytochrome P450 2D6 (AID 891).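 Further: luciferin methyl ether substrate demethylated by CYP2D6 with NADPH regeneration; on the % scale 0 is the no-effect control and ±100 the full control effect; nearly all actives have a fitted effect of over 60% in size.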 The essentials:
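Luminescent read-out of luciferin formed by 5 nM human CYP2D6 demethylating 30 uM Luciferin-ME EGE (Km level) over 60 min at room temperature after NADPH regeneration addition. Data normalized to full inhibition by 1.43 uM quinidine.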

A short description of test [17]: qHTS Assay for Identification of Small Molecule Antagonists for NFkB Signaling Pathway (AID 895; active means well fitted inhibition curve with a large enough effect in the signal ratio, with a control signal flat, not every such curve was filed as active; the % refers to the signal ratio; further: potency means the concentration at half of the fitted maximal effect). The method in brief: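 NFkB-bla ME-180 cervical carcinoma cells with beta-lactamase reporter under NFkB response element; compounds added, then TNF alpha at 10 pM final (EC50), 5 h at 37 C. LiveBLAzer substrate 2 h, room temperature; emission 460/530 nm at 405 nm excitation.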

Test [18] is described as follows: Cellular Toxicity (caspase-3) H-4-II-E (AID 663).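 Further: cells exposed to compound for 16 hr before readout; 0% = DMSO basal and 100% = 100 µM tamoxifen.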 Particulars: Potency: caspase-3 activation. The method in brief: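 Caspase 3/7 activation measured in H-4-II-E cells in complete culture medium after 16 hr treatment at 37 °C, using luciferase-coupled substrate readout; AC50 values come from Hill-equation fits of normalized concentration-response data.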
Test [19] in a line: Cellular Toxicity (caspase-3) NIH 3T3 (AID 666).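 Further: 0% = DMSO basal and 100% = 100 µM tamoxifen stimulation.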 The essentials:
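Activity: caspase-3/7 induction, NIH 3T3 cells, 16 hr treatment at 37°C, luminescent Caspase-Glo detection; AC50 via Hill equation.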

Test [20] deals with Cytochrome P450 3A4 (Homo sapiens) (UniProt P08684). Put plainly: qHTS Assay for Inhibitors and Substrates of Cytochrome P450 3A4 (AID 884). Further: nearly all actives have a fitted effect of over 50% in size. Further: potency means the concentration at half of the fitted maximal effect. The essentials:
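Luminescent readout of luciferin produced by CYP3A4 (20 nM) dealkylation of Luciferin-PPXE, 25 uM (its KM). NADPH-driven reaction ran 60 min at RT after 10 min compound preincubation; data scaled to 57 uM ketoconazole as 100% inhibition.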

A number with no mark means an inactive call. Records with an inconclusive call do not appear. Calls of active or inactive are those of the source. Unless noted, the call rests on the fitted dose curve; in most records, active means well fitted curve in the direction sought with a large enough effect; inconclusive means small, poorly fitted or top-dose-only effect, or another doubt; inactive means no such curve, though single readings can be large; an effect the other way counts as inactive or inconclusive.

Chain of 3',5'-cyclic-AMP phosphodiesterase 4B (Homo sapiens) (Q07343 whole entry, looked up): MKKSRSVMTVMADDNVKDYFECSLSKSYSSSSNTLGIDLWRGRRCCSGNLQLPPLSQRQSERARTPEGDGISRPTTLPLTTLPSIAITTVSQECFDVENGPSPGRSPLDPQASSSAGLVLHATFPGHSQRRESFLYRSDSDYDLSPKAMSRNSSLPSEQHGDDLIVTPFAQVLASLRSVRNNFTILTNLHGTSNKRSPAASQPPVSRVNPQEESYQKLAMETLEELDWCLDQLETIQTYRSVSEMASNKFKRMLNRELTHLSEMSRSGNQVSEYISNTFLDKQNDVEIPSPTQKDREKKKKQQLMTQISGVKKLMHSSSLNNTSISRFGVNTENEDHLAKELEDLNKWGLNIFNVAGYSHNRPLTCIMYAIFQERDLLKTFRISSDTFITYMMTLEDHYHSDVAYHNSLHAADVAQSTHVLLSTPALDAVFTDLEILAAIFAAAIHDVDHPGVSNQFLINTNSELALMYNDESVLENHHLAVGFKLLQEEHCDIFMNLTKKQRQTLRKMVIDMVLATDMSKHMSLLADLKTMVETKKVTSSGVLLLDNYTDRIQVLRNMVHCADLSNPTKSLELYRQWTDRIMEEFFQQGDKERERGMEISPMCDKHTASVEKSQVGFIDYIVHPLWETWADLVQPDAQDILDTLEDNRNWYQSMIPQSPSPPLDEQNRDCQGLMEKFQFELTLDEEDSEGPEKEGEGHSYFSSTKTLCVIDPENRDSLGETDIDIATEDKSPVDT
Chain of Cytochrome P450 3A4 (Homo sapiens) (P08684 whole entry, looked up): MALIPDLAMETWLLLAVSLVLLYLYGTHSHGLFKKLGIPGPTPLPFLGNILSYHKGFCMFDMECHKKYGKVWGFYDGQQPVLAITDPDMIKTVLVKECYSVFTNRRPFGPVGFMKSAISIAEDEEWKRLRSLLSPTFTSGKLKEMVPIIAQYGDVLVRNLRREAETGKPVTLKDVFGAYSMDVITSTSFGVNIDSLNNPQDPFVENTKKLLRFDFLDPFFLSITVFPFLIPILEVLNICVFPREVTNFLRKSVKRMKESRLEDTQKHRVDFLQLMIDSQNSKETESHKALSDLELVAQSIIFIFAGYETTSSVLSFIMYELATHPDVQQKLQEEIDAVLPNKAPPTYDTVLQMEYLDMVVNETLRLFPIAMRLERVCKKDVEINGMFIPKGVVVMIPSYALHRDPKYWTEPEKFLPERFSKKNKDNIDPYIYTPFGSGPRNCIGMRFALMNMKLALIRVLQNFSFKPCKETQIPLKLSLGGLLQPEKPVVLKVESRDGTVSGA
Chain of Guanine nucleotide-binding protein G(i) subunit alpha-1 (Homo sapiens) (P63096 whole entry, looked up): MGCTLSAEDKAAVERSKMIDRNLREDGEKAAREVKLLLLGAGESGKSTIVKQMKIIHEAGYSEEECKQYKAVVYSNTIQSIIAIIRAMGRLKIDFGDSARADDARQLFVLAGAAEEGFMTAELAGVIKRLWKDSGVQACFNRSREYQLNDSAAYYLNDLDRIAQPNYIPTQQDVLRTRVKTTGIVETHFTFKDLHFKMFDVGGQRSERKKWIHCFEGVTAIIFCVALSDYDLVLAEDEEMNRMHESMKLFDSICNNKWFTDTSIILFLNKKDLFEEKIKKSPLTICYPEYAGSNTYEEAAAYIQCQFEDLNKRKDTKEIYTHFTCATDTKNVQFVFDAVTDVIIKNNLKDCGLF
Chain of Cytochrome P450 2D6 (Homo sapiens) (P10635 whole entry, looked up): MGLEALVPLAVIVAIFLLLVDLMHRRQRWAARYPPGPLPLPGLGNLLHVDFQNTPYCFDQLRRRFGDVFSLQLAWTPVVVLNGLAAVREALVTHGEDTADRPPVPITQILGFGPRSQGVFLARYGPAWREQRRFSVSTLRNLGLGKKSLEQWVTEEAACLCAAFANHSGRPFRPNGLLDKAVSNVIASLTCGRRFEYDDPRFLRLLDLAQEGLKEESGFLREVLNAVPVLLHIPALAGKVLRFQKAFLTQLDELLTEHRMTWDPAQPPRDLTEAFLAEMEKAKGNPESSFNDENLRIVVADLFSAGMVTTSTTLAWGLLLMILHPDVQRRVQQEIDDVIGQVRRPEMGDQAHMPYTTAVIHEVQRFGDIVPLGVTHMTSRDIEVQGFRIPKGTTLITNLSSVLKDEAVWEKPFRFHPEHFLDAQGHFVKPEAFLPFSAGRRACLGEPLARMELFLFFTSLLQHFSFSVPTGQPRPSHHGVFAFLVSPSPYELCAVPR

With `Oc1ccc(O)cc1`, the activity change, negative = cytotoxicity in test [1] was -96.1% (active). The call in test [2], in test [5], in test [7], in [9], in test [12] and in [13] was inactive. For the same molecule, the Potency result in test [3], in [4], in test [6], in test [8], in test [10] and in test [11] was “inactive” each time. In addition, the Potency entry in test [14], in [15] and in [16] was “inactive” throughout. The Potency in [17] was 10 µM (active).

For `C[C@H](O)C(=O)Nc1c(I)c(C(=O)NC(CO)CO)c(I)c(C(=O)NC(CO)CO)c1I`, the molecule was classed as inactive in [2].

For the molecule `CC(O)(P(=O)(O)O)P(=O)(O)O`, the outcome in test [2] was inactive.

For `Oc1c(Cl)cc(Cl)cc1Sc1cc(Cl)cc(Cl)c1O`, the activity change, negative = cytotoxicity in test [1] was -28.4%. The Potency result in test [3], in test [6], in test [8], in test [10], in test [18] and in test [11] was “inactive” throughout. Moreover, the Potency result in [19] and in test [15] was “inactive” in each case. In addition, the result in test [5], in test [7], in test [9] and in test [12] was inactive.

`Cc1cc(N)c2cc(NC(=O)Nc3ccc4nc(C)cc(N)c4c3)ccc2n1`: in [2], the outcome was inactive.

With `COC1=CC(=O)C[C@@H](C)[C@]12Oc1c(Cl)c(OC)cc(OC)c1C2=O`, the activity change, negative = cytotoxicity in test [1] was -20.5%. Further, the Potency entry in [3], in test [4], in [6], in [8], in test [10] and in [18] was “inactive” in each case. Besides, the Potency entry in test [11] and in test [19] was “inactive” each time. The outcome in [5], in test [7], in test [9] and in test [12] was inactive.

As for `CN(C)/N=N/c1nc[nH]c1C(N)=O`, the activity change, negative = cytotoxicity in test [1] was -2.47%. The Potency entry in [3], in [4], in test [6], in test [8], in [10] and in [18] was “inactive” in each case. Further, the Potency result in test [11], in [19] and in test [20] was “inactive” each time. The result in test [5], in [7], in test [9] and in test [12] was inactive.

Regarding `CCCCOc1ccc(OCCCN2CCOCC2)cc1`, the molecule was called inactive in test [2].

Take `Cc1cc(=O)n(-c2ccccc2)n1C`: in test [2], the molecule was called inactive.

For `NCCc1ccn[nH]1`, in test [2], the call was inactive.

As for `CC(=O)O[C@]1(C(C)=O)CC[C@H]2[C@@H]3C[C@H](C)C4=CC(=O)CC[C@]4(C)[C@H]3CC[C@@]21C`, the activity change, negative = cytotoxicity in [1] was -6.64%. Moreover, the Potency entry in test [3], in test [6], in [8], in [10], in test [18] and in [11] was “inactive” each time. The Potency result in test [19] and in test [15] was “inactive” throughout. The result in test [5], in test [7], in test [9] and in test [12] was inactive. Further, in [20], the Potency was 15.8 µM (active).

For `C[C@@H](CN(C)C)CN1c2ccccc2Sc2ccccc21`, the outcome in test [2] was inactive.

Consider `CC(=O)Oc1ccc(C(c2ccc(OC(C)=O)cc2)c2ccccn2)cc1`, for which the activity change, negative = cytotoxicity in test [1] was -3.78%. The Potency entry in [3], in test [4], in test [6], in test [8], in test [10] and in [18] was “inactive” throughout. Further, the Potency result in test [11], in test [19] and in test [15] was “inactive” in each case. Also, the molecule was classed as inactive in [5], in test [7], in [9] and in test [12].

Values taken from PubChem BioAssay (NCATS).
